Consider six compounds from PubChem BioAssay (Tox21).

Assay [1] is described as follows: qHTS assay for identifying genotoxic compounds that show differential cytotoxicity against isogenic chicken DT40 cell lines with known DNA damage response pathways - wild type cell line (AID 743012). Note: nearly all actives have a fitted effect of over 60% in size. The method, boiled down:
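Wild type DT40, 300 cells/well, ~0.5 h settle at 37 C/5% CO2; compounds in DMSO added by pintool; 40 h at 37 C/5% CO2; CellTiter-Glo, 30 min RT; luminescence.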
In general terms: Quantitative high-throughput screening tests each substance at several concentrations.

Assay [2] in a line: qHTS assay for identifying genotoxic compounds that show differential cytotoxicity against isogenic chicken DT40 cell lines with known DNA damage response pathways - Rad54/Ku70 mutant cell line (AID 743015). Note: nearly all actives have a fitted effect of over 60% in size.
Assay [3] is described as follows: qHTS assay to identify small molecule antagonists of the androgen receptor (AR) signaling pathway - cell viability counter screen (AID 743033; note: nearly all actives have a fitted effect of over 45% in size).
Assay [4] in a line: qHTS assay to identify small molecule antagonists of the androgen receptor (AR) signaling pathway using the MDA cell line - cell viability counter screen (AID 743041; note: nearly all actives have a fitted effect of over 45% in size). An outline of the steps: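 MDA-kb2 AR-luc cells (MMTV-luciferase, AR/GR responsive) treated with compounds plus R1881 agonist for 16 h at 37C. CellTiter-Fluor added at 15.5 h; fluorescence read after 30 min in the same wells.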

Assay [5] in a line: qHTS assay to identify small molecule antagonists of the thyroid receptor (TR) signaling pathway - cell viability counter screen (AID 743064). Note: nearly all actives have a fitted effect of over 50% in size. An outline of the steps:
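In rat pituitary GH3.TRE-Luc reporter cells co-exposed to compound and 1 nM T3 for 23.5 h, cytotoxicity was assessed with CellTiter-Fluor in the same wells, read by fluorescence.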

Assay [6] is described as follows: qHTS assay to identify small molecule antagonists of the thyroid receptor (TR) signaling pathway (AID 743065). Note: series mostly up to about 70 µM; nearly all actives have a fitted effect of over 55% in size. The method, boiled down:
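GH3.TRE-Luc rat pituitary cells (two TREs driving luciferase) were dosed with compound, then stimulated with 1 nM T3 (final) for 23.5 h at 37 C. ONE-Glo luminescence was the read-out, with CellTiter-Fluor fluorescence as the cytotoxicity counter-screen.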

Assay [7] concerns thyroid hormone receptor (rat, GH3 cells). Nature of the assay: qHTS assay to identify small molecule agonists of the thyroid receptor (TR) signaling pathway (AID 743066; calls by dose curve).
Assay [8] in a line: qHTS assay to identify small molecule antagonists of the estrogen receptor alpha (ER-alpha) signaling pathway - cell viability counter screen (AID 743074; calls by dose curve;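 note: HEK293 cells carrying ER-alpha-UAS-bla reporter stimulated with 17beta-estradiol; nearly all actives have a fitted effect of over 45% in size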).
A short description of assay [9]: qHTS assay to identify small molecule antagonists of the estrogen receptor alpha (ER-alpha) signaling pathway using the BG1 cell line - cell viability counter screen (AID 743081).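 Note: compound given together with 17beta-estradiol as the ER stimulus; series mostly up to about 70 µM; nearly all actives have a fitted effect of over 45% in size.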
The target of the next assay is Aromatase (Homo sapiens) (UniProt P11511). Nature of the assay: qHTS assay to identify aromatase inhibitors (AID 743083). Note: series mostly up to about 70 µM; nearly all actives have a fitted effect of over 55% in size.
Chain of Aromatase (Homo sapiens) (P11511 whole entry, looked up): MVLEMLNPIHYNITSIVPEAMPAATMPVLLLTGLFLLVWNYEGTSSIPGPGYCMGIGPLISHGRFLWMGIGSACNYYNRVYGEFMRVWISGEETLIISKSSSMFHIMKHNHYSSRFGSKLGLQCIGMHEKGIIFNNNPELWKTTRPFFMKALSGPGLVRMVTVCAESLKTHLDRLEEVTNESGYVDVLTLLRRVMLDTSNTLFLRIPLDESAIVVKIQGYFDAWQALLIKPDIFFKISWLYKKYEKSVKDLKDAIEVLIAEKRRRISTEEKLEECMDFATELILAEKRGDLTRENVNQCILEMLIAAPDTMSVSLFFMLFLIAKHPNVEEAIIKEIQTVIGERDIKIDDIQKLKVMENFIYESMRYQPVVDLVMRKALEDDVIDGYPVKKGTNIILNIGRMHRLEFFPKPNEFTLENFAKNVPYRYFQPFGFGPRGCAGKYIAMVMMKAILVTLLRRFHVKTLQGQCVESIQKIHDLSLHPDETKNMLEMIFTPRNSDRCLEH
Assay [10] in a line: qHTS assay to identify aromatase inhibitors - cell viability counter screen (AID 743084).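 Note: cells stimulated with testosterone during compound exposure; nearly all actives have a fitted effect of over 55% in size.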
Assay [11] can be described thus: qHTS assay for identifying genotoxic compounds that show differential cytotoxicity against isogenic chicken DT40 cell lines with known DNA damage response pathways - Rev3 mutant cell line (AID 743014). Note: nearly all actives have a fitted effect of over 55% in size.
Assay [12] deals with Estrogen receptor (Homo sapiens) (UniProt P03372). The assay can be described thus: qHTS assay to identify small molecule antagonists of the estrogen receptor alpha (ER-alpha) signaling pathway (AID 743069; active = well fitted curve in the direction sought with a large enough effect in the signal ratio in the repeat runs, not every such curve was filed as active; the % refers to the signal ratio). An outline of the steps: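 HEK293 ER-alpha-UAS-bla GripTite cells, held overnight in 2% charcoal-stripped FBS, 5,000 cells/well, preincubated 4 h, then compound plus 17beta-estradiol for 18 h at 37C. Beta-lactamase read by LiveBLAzer B/G FRET substrate, 2 h at room temperature.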
Chain of Estrogen receptor (Homo sapiens) (P03372 whole entry, looked up): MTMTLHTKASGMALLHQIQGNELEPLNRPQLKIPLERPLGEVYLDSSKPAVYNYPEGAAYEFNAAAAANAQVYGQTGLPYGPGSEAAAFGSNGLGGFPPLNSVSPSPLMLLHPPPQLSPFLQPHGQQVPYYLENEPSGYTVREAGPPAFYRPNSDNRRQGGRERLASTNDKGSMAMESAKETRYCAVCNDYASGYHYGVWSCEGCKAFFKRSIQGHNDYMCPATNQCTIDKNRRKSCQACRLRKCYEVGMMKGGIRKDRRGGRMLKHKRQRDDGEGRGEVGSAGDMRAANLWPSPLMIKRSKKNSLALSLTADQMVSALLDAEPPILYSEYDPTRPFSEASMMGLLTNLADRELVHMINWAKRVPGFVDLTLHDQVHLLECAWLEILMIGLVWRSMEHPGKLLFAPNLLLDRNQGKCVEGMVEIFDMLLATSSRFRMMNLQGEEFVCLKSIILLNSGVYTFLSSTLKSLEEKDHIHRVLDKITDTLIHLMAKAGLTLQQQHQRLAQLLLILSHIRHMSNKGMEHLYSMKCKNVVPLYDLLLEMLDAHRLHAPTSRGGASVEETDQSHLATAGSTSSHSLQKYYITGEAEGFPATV

Assay [13] shares this target. The assay can be described thus: qHTS assay to identify small molecule agonists of the estrogen receptor alpha (ER-alpha) signaling pathway (AID 743075; calls by dose curve).
The target is the same in assay [14]. The assay can be described thus: qHTS assay to identify small molecule agonists of the estrogen receptor alpha (ER-alpha) signaling pathway using the BG1 cell line (AID 743079). Note: nearly all actives have a fitted effect of over 20% in size. Note: potency is the fitted concentration of half-maximal effect.
Assay [15] is described as follows: qHTS assay to identify small molecule antagonists of the estrogen receptor alpha (ER-alpha) signaling pathway using the BG1 cell line (AID 743080; calls by dose curve;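 note: BG1 cells stimulated with 17beta-estradiol alongside compound; series mostly up to about 70 µM; nearly all actives have a fitted effect of over 25% in size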). The method, boiled down: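 Seeding, 24 h rest, compound transfer from DMSO, 17beta-estradiol addition, 21.5 h incubation, CellTiter-Fluor (30 min, 37 C), then ONE-Glo (30 min, room temperature): this sequence was run on BG1-Luc-4E2 reporter cells.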

Records with an inconclusive call do not appear. The source made the active and inactive calls. Unless noted, calls come from the whole dose curve; as a rule, active = well fitted curve in the direction sought with a large enough effect in the repeat runs; inconclusive = weak or mixed curves; inactive = no such curve, though single readings can be large; an effect the other way counts as inactive or inconclusive.

For `CC(O)COC(C)(C)C` (configuration not stated), the Potency entry in [1], in assay [2], in [4], in [5], in [6] and in assay [9] was “inactive” in each case. Further, the Potency result in assay [10] was “inactive”. Further, the outcome (in [3]; in assay [7]; in assay [8]; with Aromatase (Homo sapiens)) was inactive.

As to `CCCC(=O)Nc1ccc(OCC(O)CNC(C)C)c(C(C)=O)c1` (configuration not stated), the Potency entry in [1], in assay [11], in assay [2], in assay [4], in [13] and in assay [14] was “inactive” in each case. For the same compound, the Potency result in assay [9] and in [10] was “inactive” in each case. Besides, the outcome (in assay [3]; in assay [12]; in assay [8]; in assay [15]; with Aromatase (Homo sapiens)) was inactive.

For `C=C(C)[C@@H]1CC=C(C)C(=O)C1`, the Potency result in assay [11], in assay [2], in assay [4], in [5], in assay [6] and in assay [9] was “inactive” each time. For the same compound, the Potency entry in assay [10] was “inactive”. Besides, the compound was classed as inactive (in [3]; in assay [7]; in assay [8]; in the assay with Aromatase (Homo sapiens)).

With `ONc1ccccc1`, the Potency result in [2], in assay [4], in [5], in assay [6], in assay [13] and in assay [9] was “inactive” in each case. Also, the Potency entry in [10] is “inactive”. The result (in assay [3]; in assay [7]; in assay [8]; in the assay with Aromatase (Homo sapiens)) was inactive. Further, in assay [14], the Potency is 60.5 µM (active).

With `CC(=O)C1C(=O)C=C(C)OC1=O` (configuration not stated), the Potency entry in [1], in assay [11], in [2], in assay [4], in assay [5] and in assay [6] was “inactive” in each case. The Potency entry in assay [13], in assay [14], in [9] and in [10] was “inactive” in each case. The outcome (in assay [3]; in assay [7]; in [12]; in assay [15]; with Aromatase (Homo sapiens)) was inactive.

In the case of `OCC1(CO)COCOC1`, the Potency entry in assay [11], in assay [2], in [4], in [5], in [9] and in [10] was “inactive” throughout. Further, the result (in assay [3]; in assay [7]; in assay [8]; in the assay with Aromatase (Homo sapiens)) was inactive.
